According to PubChem BioAssay (NCATS):
Inconclusive results are not listed. Active and inactive are the calls of the source. Unless noted, the call rests on the fitted dose curve; in most records, active means well fitted curve in the direction sought with a large enough effect; inconclusive means small, poorly fitted or top-dose-only effect, or another doubt; inactive means no such curve, though single readings can be large; an effect the other way counts as inactive or inconclusive.

Assays:
[1] = Viability counterscreen for antagonist of constitutive androstane receptor (CAR) against the NCATS DSHEA and TCM libraries (AID 1794837);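 further: compound exposure lasted 24 h before viability reading; 0% is about no effect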
Summary of the method: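 HepG2-CYP2B6-hCAR cells (2,500/well) were allowed to attach for 5 h, then exposed to compounds with 48 uM CITCO for 24 h at 37C. Viability was read by CellTiter-Fluor fluorescence after 1 h.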

[2] = Viability counterscreen for agonist of constitutive androstane receptor (CAR) against the NCATS DSHEA and TCM libraries (AID 1794838); further: 0% is about no effect
Summary of the method: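 HepG2-CYP2B6-hCAR cells (2,500/well) attached 5 h, then got compounds plus 0.75 uM PK11195 final. After 24 h at 37C, viability read by CellTiter-Fluor fluorescence (Ex/Em 405/540 nm).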

[3] = biological target: Nuclear receptor subfamily 1 group I member 3 (Homo sapiens) (UniProt Q14994); experiment: Primary qHTS for agonist of constitutive androstane receptor (CAR) against the NCATS DSHEA and TCM libraries (AID 1794839);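 further: HepG2 cells expressing human CAR with a CYP2B6 reporter plus PK11195 antagonist; 0% is about no effect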
Sequence of Nuclear receptor subfamily 1 group I member 3 (Homo sapiens) (Q14994 whole entry, looked up): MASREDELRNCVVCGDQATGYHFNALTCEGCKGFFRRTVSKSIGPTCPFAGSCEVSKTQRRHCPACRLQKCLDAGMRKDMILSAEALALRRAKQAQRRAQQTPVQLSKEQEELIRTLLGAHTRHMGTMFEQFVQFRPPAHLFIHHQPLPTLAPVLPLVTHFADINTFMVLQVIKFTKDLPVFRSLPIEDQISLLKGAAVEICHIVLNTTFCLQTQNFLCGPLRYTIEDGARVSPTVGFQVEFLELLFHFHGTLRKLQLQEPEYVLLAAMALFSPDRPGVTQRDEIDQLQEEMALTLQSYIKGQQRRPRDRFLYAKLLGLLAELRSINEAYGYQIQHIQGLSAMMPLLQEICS
Summary of the method: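 HepG2-CYP2B6-hCAR cells (2,500/well) were attached for 5 h, then treated for 24 h at 37 °C with compounds plus 0.75 µM PK11195. Luciferase luminescence (ONE-Glo) was read, with CellTiter-Fluor viability (Ex/Em 405/540 nm).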

[4] = HepG2 viability counterscreen (readout 2: ATP content) against the NCATS DSHEA and TCM libraries (AID 1794840);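 further: HepG2 cells exposed to substances for about 24 h; 0% is about no effect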
Summary of the method: (§1)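 HepG2 cells (1,000 cells/well) attached ~4 h, then treated ~24 h at 37C with substances. Protease activity read by GF-AFC (25 uM final, 30 min, Ex/Em 380/510 nm); ATP content then by CellTiter-Glo luminescence.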

[5] = HepG2 viability counterscreen (readout 1: protease activity) against the NCATS DSHEA and TCM libraries (AID 1794841);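 further: cells exposed to compounds for about 24 h before the protease read; 0% is about no effect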
Summary of the method: as §1

[6] = biological target: Cytochrome P450 2D6 (Homo sapiens) (UniProt P10635); experiment: qHTS for inhibitors of CYP2D6 against the NCATS DSHEA and TCM libraries (AID 1919972); further: on the % scale 0 is the no-effect control and ±100 the full control effect
Sequence of Cytochrome P450 2D6 (Homo sapiens) (P10635 whole entry, looked up): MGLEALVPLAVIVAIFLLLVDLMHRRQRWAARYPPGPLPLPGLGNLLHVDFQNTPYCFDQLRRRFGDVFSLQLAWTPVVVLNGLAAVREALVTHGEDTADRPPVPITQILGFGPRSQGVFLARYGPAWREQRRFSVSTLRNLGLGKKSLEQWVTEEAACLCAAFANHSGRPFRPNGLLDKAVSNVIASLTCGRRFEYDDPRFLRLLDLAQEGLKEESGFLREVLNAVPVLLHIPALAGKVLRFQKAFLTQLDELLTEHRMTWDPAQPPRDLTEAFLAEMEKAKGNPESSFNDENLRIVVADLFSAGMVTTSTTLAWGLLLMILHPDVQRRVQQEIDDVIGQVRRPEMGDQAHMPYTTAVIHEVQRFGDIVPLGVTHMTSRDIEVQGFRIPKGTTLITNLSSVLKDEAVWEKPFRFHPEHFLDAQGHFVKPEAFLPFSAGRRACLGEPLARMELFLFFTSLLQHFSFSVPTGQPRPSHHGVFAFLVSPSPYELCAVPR
Summary of the method: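 Luminescent P450-Glo read-out of CYP2D6 turnover of a luciferin substrate after NADPH-driven reaction of 30-45 min at room temperature. Compounds were first preincubated 15 min with enzyme at titrated concentrations; quinidine was the intraplate control.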

[7] = biological target: Cytochrome P450 2C9 (Homo sapiens) (UniProt P11712); experiment: qHTS for inhibitors of CYP2C9 against the NCATS DSHEA and TCM libraries (AID 1919973);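 further: luminogenic pro-luciferin CYP2C9 substrate turned into luciferin with NADPH regeneration; series mostly up to about 34 µM; on the % scale 0 is the no-effect control and ±100 the full control effect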
Sequence of Cytochrome P450 2C9 (Homo sapiens) (P11712 whole entry, looked up, canonical isoform): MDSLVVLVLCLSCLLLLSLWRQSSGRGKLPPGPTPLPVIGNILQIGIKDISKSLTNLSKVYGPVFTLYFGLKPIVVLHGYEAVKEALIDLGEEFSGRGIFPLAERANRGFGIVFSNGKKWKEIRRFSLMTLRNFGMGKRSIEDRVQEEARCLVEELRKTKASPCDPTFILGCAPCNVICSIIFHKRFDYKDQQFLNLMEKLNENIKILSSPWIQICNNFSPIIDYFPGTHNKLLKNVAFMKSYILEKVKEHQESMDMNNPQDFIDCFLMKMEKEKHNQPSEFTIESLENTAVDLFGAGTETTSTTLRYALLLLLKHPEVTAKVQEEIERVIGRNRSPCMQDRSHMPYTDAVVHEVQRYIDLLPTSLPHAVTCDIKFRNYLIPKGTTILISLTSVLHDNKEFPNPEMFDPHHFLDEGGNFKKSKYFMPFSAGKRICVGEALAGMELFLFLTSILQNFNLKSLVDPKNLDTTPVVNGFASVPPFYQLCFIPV
Summary of the method: (§2)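 Read-out is luminescence after P450-Glo detection (30 min, RT). Before that: 15 min compound–enzyme preincubation, then 30-45 min reaction with 1x NADPH regeneration solution, substrate concentration isoform-specific.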

[8] = biological target: Cytochrome P450 1A2 (Homo sapiens) (UniProt P05177); experiment: qHTS for inhibitors of CYPIA2 against the NCATS DSHEA and TCM libraries (AID 1919976);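 further: light from luciferin formed by CYP1A2 from a pro-luciferin substrate; series mostly up to about 37 µM; on the % scale 0 is the no-effect control and ±100 the full control effect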
Sequence of Cytochrome P450 1A2 (Homo sapiens) (P05177 whole entry, looked up): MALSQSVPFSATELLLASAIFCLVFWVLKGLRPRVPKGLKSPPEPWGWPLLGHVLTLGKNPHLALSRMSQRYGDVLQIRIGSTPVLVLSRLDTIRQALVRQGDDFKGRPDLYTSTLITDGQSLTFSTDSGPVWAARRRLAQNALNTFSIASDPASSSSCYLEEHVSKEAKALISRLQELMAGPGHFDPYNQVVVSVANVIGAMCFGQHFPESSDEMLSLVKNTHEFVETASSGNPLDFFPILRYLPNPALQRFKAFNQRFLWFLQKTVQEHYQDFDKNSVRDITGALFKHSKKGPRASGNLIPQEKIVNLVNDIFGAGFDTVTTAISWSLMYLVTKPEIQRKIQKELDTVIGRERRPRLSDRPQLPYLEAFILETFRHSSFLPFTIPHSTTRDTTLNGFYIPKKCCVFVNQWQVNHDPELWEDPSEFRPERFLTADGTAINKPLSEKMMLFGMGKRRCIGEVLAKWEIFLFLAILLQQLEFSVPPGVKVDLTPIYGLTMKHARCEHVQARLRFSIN
Summary of the method: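 CYP1A2 + luciferin substrate, 100 mM KPO4-type buffer; cmpd 15 min RT; 1x NADPH regen, 30-45 min RT dark; detection reagent 30 min RT; luminescence. Minus-enzyme wells as background; furafylline intraplate control.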

[9] = qHTS Counterscreen for compound interference against the NCATS DSHEA and TCM libraries (AID 1919978); conditions: firefly luciferase detection reagent interference, luminescence; further: % of control where 0% means no effect
Summary of the method: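 D-luciferin (1 uM final) or 100 mM potassium phosphate buffer alone was preincubated 15 min at RT with compounds (19.5 nM to 39.8 uM final). Luciferin detection reagent was then added and luminescence read after 30 min at RT.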

[10] = Dual reporter qHTS for agonist of Pregnane X Receptor (hPXR) against the NCATS DSHEA and TCM libraries: Fluorescence readout (AID 1920058); further: 0% is about no effect
Summary of the method: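 HepG2 hPXR-Luc, 2000 cells/well, 5 h attach; cpds ~24 h, 37 °C/5% CO2; CellTiter-Fluor 1 h; fluor. Ex/Em 405/540 nm = viability.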

[11] = biological target: Nuclear receptor subfamily 1 group I member 2 (Homo sapiens) (UniProt O75469); experiment: Dual reporter qHTS for agonist of Pregnane X Receptor (hPXR) against the NCATS DSHEA and TCM libraries: Luminescence readout (AID 1920059); further: 0% is about no effect
Sequence of Nuclear receptor subfamily 1 group I member 2 (Homo sapiens) (O75469 whole entry, looked up): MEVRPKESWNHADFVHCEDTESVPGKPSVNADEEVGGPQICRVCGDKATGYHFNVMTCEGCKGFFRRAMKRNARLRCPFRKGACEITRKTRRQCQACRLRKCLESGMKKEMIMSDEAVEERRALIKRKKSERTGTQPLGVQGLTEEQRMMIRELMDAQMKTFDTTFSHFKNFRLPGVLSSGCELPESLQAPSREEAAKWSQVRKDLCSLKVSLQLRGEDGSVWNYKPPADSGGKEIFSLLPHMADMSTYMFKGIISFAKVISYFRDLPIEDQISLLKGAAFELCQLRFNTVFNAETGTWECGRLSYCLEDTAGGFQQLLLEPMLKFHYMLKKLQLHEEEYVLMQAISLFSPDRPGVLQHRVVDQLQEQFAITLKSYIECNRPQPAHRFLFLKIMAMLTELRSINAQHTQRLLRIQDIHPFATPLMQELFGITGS
Summary of the method: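 Luminescent PXR reporter read (ONE-Glo) after a CellTiter-Fluor viability read, following 24 h, 37C treatment of HepG2 cells stably carrying hPXR-Luc.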

[12] = biological target: Nuclear receptor subfamily 1 group I member 2 (Homo sapiens) (UniProt O75469); experiment: Dual reporter qHTS for antagonist of Pregnane X Receptor (hPXR) against the NCATS DSHEA and TCM libraries: Luminescence Readout (AID 1920060);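 further: HepG2 cells carrying hPXR luciferase reporter stimulated with rifampicin at 2 µM; 0% is about no effect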
Summary of the method: (§3)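 In antagonist mode, 2 uM rifampicin was added to hPXR-Luc HepG2 cells alongside test substances, incubated 24 h at 37 C; luminescence gave reporter activity, and CellTiter-Fluor fluorescence (405/540 nm) gave viability.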

[13] = Dual reporter qHTS for antagonist of Pregnane X Receptor (hPXR) against the NCATS DSHEA and TCM libraries: Fluorescence Readout (AID 1920061); further: 0% is about no effect
Summary of the method: as §3

[14] = biological target: Mitogen-activated protein kinase 10 (Mus musculus) (UniProt Q61831); experiment: JNK3 AlphaScreen Assay (AID 530; active means well fitted curve in either direction with a large enough effect, not every such curve was filed as active;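 further: kinase came from lysate of stimulated human HepG2 cells; signal reports phosphorylation of biotinylated GST-cJun 1-79 at Ser73 with 10 µM ATP; series mostly up to about 57 µM; on the % scale 0 is the no-effect control and ±100 the full control effect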)
Summary of the method: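 Compound titrations were preincubated 15 minutes at room temperature with substrate, antibody and pre-activated JNK3-containing HepG2 lysate. Reactions were started with 10 uM ATP and stopped with EDTA-containing bead buffer for AlphaScreen detection.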

[15] = KB-3-1 P-gp reporter qHTS against the NCATS DSHEA and TCM libraries (AID 1919975); further: 0% is about no effect
Summary of the method: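 Parental KB-3-1 human cervical adenocarcinoma cells (500 cells/well, DMEM + 10% FBS) were treated with substances for ~72 h at 37C; viability was read by CellTiter-Glo luminescence.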

[16] = biological target: Cytochrome P450 3A4 (Homo sapiens) (UniProt P08684); experiment: qHTS for inhibitors of CYP3A4 against the NCATS DSHEA and TCM libraries (AID 1919971);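 further: on the % scale 0 is the no-effect control and ±100 the full control effect; inhibition lowers luminescence from luciferin made by CYP3A4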
Sequence of Cytochrome P450 3A4 (Homo sapiens) (P08684 whole entry, looked up): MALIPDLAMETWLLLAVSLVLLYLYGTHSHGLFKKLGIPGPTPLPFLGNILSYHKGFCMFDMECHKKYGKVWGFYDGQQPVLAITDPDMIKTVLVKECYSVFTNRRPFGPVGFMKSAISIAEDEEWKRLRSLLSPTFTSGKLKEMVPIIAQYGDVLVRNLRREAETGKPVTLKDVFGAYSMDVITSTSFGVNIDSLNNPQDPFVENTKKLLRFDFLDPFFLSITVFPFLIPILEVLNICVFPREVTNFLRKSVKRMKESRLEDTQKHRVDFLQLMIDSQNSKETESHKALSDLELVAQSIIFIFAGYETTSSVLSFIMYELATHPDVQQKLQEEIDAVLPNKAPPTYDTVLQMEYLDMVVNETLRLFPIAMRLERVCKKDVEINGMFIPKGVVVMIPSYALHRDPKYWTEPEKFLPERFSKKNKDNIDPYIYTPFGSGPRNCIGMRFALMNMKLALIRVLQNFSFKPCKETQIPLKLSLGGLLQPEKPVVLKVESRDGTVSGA
Summary of the method: as §2

CC1(C)CC[C@]2(C(=O)O)CC[C@]3(C)C(=CCC4[C@@]5(C)CC[C@H](O)[C@@](C)(CO)C5CC[C@]43C)[C@H]2C1 (some centres not stated)
inactive: outcome [1] | outcome [2] | Potency [3] | outcome [4] | outcome [5] | Potency [6] | Potency [7] | Potency [8] | max response [9] -0.0807% | outcome [10] | Potency [11] | outcome [12] | outcome [13]

C=CC(=C)CCC=C(C)C
inactive: Potency [14] | outcome [1] | outcome [2] | Potency [3] | outcome [4] | outcome [5] | Potency [6] | Potency [7] | outcome [15] | Potency [8] | max response [9] 1.58% | outcome [10] | Potency [11] | outcome [12] | outcome [13]

O=C(O)c1ccccc1
inactive: Potency [14] | outcome [1] | outcome [2] | Potency [3] | outcome [4] | outcome [5] | Potency [6] | Potency [7] | outcome [15] | Potency [8] | max response [9] -0.483% | outcome [10] | Potency [11] | outcome [12] | outcome [13]

CCCCCCCC/C=C\CCCCCCCCCCCCCC(=O)O
inactive: outcome [1] | outcome [2] | Potency [3] | outcome [4] | outcome [5] | Potency [6] | Potency [7] | Potency [8] | max response [9] -2.19% | outcome [10] | Potency [11] | outcome [12] | outcome [13]

CC/C=C\C/C=C\C/C=C\C/C=C\CCCCC(=O)O
inactive: viability change, negative = cytotoxic [1] -11.8% [at 5 µM] | activity change, negative = cytotoxicity [2] -13.9% [at 5 µM] | activation [3] -23.1% [at 5 µM] | activity change, negative = cytotoxic [4] -8.49% [at 3.42 µM] | activity change, negative = inhibition [5] -7.13% [at 3.42 µM] | activity change, negative = inhibition [6] -5.86% [at 4.27 µM] | activity change, negative = inhibition [7] -16.1% [at 4.27 µM] | activity change, negative = inhibition [15] -9.13% [at 3.26 µM] | activity change, negative = inhibition [8] 16.4% [at 4.62 µM] | max response [9] -1.09% | activation [10] -3.85% [at 5 µM] | activation [11] -9.78% [at 5 µM] | activity change, negative = inhibition [12] -24.2% [at 5 µM] | activity change, negative = inhibition [13] -0.29% [at 5 µM]

CC(C)=CCC[C@](C)(O[C@@H]1O[C@H](CO)[C@@H](O)[C@H](O)[C@H]1O)[C@H]1CC[C@]2(C)[C@@H]1[C@H](O)C[C@@H]1[C@@]3(C)CC[C@H](O)C(C)(C)[C@@H]3[C@@H](O[C@@H]3O[C@H](CO)[C@@H](O)[C@H](O)[C@H]3O[C@@H]3O[C@@H](C)[C@H](O)[C@@H](O)[C@H]3O)C[C@]12C
inactive: outcome [1] | outcome [2] | Potency [3] | outcome [4] | outcome [5] | Potency [6] | Potency [7] | Potency [8] | max response [9] 0.587% | outcome [10] | Potency [11] | outcome [12] | outcome [13]

C=CC(C)(CCC=C(C)C)OC(C)=O (configuration not stated)
inactive: outcome [1] | outcome [2] | Potency [3] | outcome [4] | outcome [5] | Potency [16] | Potency [6] | Potency [7] | Potency [8] | max response [9] -0.984% | outcome [10] | Potency [11] | outcome [12] | outcome [13]
